Of roughly 7,900 targets only a part is listed; those with a hit were picked by preference. About 0.6% of all pairs of compound and target were hits.

Chain of UniProt P54886 (P54886 whole entry, looked up): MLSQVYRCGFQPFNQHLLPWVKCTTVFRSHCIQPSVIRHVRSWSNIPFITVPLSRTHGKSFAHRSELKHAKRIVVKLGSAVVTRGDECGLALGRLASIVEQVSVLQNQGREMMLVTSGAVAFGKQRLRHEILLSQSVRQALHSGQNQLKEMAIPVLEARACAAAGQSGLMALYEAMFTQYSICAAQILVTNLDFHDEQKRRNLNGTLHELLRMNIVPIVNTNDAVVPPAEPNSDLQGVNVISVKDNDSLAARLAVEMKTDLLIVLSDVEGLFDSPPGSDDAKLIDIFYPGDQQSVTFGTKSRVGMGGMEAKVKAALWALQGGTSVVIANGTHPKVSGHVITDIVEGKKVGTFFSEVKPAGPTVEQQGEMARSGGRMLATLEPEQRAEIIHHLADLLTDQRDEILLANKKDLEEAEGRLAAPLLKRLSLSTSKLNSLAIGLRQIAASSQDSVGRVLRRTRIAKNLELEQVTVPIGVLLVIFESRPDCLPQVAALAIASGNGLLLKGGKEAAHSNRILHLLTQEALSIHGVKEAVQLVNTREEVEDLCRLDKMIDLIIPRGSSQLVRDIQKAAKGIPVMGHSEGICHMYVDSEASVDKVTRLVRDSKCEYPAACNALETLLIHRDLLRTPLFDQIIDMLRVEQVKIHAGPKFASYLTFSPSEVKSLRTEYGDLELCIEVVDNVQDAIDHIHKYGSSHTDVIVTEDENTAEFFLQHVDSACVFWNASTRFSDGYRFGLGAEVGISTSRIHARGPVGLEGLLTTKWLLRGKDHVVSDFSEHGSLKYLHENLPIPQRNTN
Chain of UniProt P30837 (P30837 whole entry, looked up): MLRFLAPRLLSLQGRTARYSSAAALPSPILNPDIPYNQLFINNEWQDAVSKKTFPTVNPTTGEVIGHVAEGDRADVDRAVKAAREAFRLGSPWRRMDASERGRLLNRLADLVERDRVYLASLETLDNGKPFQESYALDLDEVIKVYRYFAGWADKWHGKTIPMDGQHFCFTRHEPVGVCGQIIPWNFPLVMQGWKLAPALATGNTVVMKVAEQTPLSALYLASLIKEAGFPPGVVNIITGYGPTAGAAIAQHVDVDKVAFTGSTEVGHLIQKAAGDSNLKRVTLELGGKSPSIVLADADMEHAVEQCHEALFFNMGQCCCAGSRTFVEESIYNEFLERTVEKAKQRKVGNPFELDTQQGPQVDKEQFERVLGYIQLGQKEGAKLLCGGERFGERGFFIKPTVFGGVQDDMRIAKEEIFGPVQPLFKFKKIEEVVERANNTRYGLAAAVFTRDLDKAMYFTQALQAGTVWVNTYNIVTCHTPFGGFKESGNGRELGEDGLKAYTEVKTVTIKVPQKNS
Chain of UniProt P63010 (P63010 whole entry, looked up): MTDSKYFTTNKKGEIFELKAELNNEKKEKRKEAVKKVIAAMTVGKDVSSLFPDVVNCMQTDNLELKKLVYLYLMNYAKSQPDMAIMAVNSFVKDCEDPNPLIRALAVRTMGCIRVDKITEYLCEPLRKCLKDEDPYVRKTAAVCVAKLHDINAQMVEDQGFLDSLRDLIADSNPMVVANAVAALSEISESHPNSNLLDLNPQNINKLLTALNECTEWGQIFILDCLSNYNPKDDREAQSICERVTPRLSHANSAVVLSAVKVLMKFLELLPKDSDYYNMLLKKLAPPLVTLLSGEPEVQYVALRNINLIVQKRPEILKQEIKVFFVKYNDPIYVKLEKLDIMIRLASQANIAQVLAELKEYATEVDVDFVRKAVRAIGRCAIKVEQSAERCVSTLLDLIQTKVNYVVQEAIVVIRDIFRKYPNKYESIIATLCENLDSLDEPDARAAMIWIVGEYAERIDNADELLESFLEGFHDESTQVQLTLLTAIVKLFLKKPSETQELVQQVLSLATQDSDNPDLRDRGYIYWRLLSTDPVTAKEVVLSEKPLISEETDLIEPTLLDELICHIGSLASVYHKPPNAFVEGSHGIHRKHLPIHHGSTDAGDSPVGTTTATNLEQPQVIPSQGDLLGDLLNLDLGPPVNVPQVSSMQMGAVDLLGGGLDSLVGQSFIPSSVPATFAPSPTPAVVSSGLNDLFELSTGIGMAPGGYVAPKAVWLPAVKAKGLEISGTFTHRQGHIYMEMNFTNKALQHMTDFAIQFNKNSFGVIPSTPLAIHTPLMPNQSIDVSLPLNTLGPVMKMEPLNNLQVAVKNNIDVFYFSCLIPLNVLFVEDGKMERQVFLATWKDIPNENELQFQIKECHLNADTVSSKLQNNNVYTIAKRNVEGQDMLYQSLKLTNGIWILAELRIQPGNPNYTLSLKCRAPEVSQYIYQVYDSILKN
Chain of UniProt Q16864 (Q16864 whole entry, looked up): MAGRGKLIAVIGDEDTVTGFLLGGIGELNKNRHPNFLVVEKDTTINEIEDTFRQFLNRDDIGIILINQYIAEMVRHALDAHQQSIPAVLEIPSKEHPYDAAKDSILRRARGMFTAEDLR
Chain of UniProt O43861 (O43861 whole entry, looked up): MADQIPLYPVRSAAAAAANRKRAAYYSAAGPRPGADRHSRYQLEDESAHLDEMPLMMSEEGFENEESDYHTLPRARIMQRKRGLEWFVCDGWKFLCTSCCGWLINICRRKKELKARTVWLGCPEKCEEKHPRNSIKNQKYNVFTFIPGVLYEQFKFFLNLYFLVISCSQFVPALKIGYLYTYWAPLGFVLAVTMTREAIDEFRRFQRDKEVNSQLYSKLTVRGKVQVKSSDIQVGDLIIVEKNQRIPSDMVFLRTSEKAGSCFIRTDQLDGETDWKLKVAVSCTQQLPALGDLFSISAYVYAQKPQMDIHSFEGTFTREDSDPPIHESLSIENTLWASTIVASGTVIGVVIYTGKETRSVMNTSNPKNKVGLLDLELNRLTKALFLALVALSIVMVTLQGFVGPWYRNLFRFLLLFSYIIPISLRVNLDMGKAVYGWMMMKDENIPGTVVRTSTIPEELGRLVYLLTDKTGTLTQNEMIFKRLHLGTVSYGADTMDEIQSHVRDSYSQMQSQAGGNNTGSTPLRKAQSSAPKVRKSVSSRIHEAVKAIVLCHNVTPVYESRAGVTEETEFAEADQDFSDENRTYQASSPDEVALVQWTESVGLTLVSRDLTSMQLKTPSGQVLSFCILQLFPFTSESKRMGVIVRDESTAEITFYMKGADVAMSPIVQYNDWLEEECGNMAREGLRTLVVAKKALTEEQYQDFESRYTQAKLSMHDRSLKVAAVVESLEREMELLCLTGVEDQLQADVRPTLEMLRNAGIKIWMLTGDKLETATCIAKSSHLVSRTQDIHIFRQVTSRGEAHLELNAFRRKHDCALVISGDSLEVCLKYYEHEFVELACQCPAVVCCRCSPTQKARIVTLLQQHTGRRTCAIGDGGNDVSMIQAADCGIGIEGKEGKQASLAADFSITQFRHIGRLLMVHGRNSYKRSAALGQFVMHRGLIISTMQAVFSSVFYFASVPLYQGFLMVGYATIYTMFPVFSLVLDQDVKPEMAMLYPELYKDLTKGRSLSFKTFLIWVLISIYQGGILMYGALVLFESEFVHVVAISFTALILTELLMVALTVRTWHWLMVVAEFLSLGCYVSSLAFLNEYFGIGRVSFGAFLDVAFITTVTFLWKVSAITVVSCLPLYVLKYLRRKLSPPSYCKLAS
Chain of UniProt P42331 (P42331 whole entry, looked up): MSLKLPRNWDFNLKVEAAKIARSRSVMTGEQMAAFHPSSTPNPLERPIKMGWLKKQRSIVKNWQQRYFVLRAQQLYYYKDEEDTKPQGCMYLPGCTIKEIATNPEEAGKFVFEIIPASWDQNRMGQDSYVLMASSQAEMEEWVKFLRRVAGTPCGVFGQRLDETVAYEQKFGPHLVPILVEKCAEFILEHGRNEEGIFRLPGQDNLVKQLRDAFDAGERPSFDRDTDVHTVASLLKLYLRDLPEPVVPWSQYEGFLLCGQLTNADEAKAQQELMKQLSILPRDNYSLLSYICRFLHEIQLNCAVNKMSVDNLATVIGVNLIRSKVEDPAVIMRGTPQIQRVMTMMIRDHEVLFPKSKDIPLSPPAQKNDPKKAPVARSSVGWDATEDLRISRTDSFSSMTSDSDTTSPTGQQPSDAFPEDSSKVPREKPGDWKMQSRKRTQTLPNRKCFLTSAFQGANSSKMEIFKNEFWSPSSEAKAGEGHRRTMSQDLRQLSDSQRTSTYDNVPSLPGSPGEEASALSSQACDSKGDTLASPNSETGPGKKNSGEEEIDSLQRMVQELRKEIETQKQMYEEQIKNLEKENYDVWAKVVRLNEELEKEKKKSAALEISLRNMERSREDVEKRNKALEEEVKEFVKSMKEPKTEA
Chain of UniProt Q9NVI7 (Q9NVI7 whole entry, looked up): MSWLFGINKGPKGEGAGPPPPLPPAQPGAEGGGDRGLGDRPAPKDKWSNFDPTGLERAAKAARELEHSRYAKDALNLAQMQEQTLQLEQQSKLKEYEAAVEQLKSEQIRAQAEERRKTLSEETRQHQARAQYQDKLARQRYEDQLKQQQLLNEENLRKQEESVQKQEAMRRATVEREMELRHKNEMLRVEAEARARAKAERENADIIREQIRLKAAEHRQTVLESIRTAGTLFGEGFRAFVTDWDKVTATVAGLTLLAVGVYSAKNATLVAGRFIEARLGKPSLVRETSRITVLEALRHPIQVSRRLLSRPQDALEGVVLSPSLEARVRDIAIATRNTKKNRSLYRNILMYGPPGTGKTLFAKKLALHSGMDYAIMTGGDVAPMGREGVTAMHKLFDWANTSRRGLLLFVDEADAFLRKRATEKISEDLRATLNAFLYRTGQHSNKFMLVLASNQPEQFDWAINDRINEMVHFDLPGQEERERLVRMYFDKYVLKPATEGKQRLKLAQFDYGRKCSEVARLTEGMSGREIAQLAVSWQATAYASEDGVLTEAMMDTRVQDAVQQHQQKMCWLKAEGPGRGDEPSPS
Chain of UniProt Q8N6S5 (Q8N6S5 whole entry, looked up): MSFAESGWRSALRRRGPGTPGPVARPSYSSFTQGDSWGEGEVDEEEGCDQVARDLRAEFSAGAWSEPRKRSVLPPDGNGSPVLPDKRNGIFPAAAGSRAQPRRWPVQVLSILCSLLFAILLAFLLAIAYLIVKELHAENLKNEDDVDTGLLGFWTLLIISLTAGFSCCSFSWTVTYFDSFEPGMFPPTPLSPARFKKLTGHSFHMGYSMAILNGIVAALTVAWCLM

Compound in the assay: CC1=C2C(=CC=C1)N=C(N(C2=O)C3=CC=CC=C3C)CN4C=NC5=C(N=CN=C54)N
Description: log2 fold change, soluble protein after heating vs DMSO (PISA); higher = thermal stabilisation; K562 cells, 10 uM, 30 min; active = over 0.2 and 3.5 SD of the protein, either way, in both replicates (recomputed). The gist of the method: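 Soluble protein was defined as the supernatant after 21,000xg for 90 min. It came from K562 cells at 2×10^6 cells/mL given 10 μM compound for 30 min, heated in aliquots for 3 min across 48°C-58°C, pooled, and extracted in PBS with 0.5% NP-40 at 4°C, and was quantified by TMTpro 16plex LC-MS/MS with equalised channel sums. Thermal stability against control samples, from duplicates, is reported as log2 fold change.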
For AUP1 (UniProt Q9Y679), the log2 fold change was 0.028 (inactive).
Under ACSM3 (UniProt Q53FZ2) stands 0.091 (inactive); under AHCYL1 (UniProt O43865), 0.014 (inactive); under AP2B1 isoform 2 (UniProt P63010), -0.016 (inactive).
ACP1 isoform 2 (UniProt P24666): the log2 fold change is 0.004 (inactive).
The same measure for BZW2 (UniProt Q9Y6E2): 0.025 (inactive).
Under ATP9B (UniProt O43861) stands 0.055 (inactive).
Under AGRN (UniProt O00468) stands 0.043 (inactive).
Turning to ALDH1B1 (UniProt P30837), the log2 fold change was 0.013 (inactive).
Under ACSL4 (UniProt O60488) stands 0.132 (inactive).
The same measure for ATP6V1F isoform 2 (UniProt Q16864): -0.138 (inactive); for ALDH18A1 (UniProt P54886): 0.028 (inactive); for ARFGAP2 (UniProt Q8N6H7): 0.086 (inactive).
As for BAP1 (UniProt Q92560), the log2 fold change is -0.156 (inactive).
The same measure for APH1A (UniProt Q96BI3): -0.21 (inactive); for ACADM isoform 2 (UniProt P11310): -0.015 (inactive); for ARHGAP25 isoform 4 (UniProt P42331): -0.173 (inactive).
The same measure for BPHL (UniProt Q86WA6): 0.075 (inactive); for ACSL3 (UniProt O95573): 0.028 (inactive).
The same measure for ARL6IP6 (UniProt Q8N6S5): 0.08 (inactive).
As for ATG9A (UniProt Q7Z3C6), the log2 fold change was 0.021 (inactive).
The same measure for ABCC5 (UniProt O15440): -0.02 (inactive); for ATAD3A isoform 2 (UniProt Q9NVI7): -0.052 (inactive).

These data come from the supplement of paper PMC10849652.
